Among the data in PubChem BioAssay (EPA / NIEHS) are outcome and AC50 values, retold here.

Records with an inconclusive call do not appear. More than one record can exist for a structure, and the calls need not agree. The source made the active and inactive calls. Rule for the calls, unless noted: active = hit-call score of the fitted dose curve at least 0.9, where 1 is the maximum; inconclusive = response in the unintended direction; inactive = score below 0.9.

By AC50 is commonly meant the midpoint of the concentration-response curve, whichever way the signal moves.

A short description of assay [1]: ATG_TAL_CIS: Attagene CIS-FACTORIAL HepG2 Assay for human TAL Basal Promoter (AID 2282966; active = hit-call score of the fitted dose curve at least 0.9, where 1 is the maximum; inactive = score below 0.9;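 note: background control endpoint measuring basal TAL promoter reporter mRNA not a specific factor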). The conditions noted are these: HepG2 Attagene cis-factorial TAL promoter reporter; actives raise or lower the signal. The essentials: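 Background-control endpoint: basal TAL promoter reporter transcripts in transiently transfected HepG2, measured 24 h after dosing. Read-out by RT-PCR with fluorescent primer extension and capillary electrophoresis; gain or loss of signal fitted relative to DMSO.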

The nature of assay [2]: ATG_TGFb_CIS: Attagene CIS-FACTORIAL HepG2 Assay for human Transforming Growth Factor (TGF) (AID 2282967; active = hit-call score of the fitted dose curve at least 0.9, where 1 is the maximum; inactive = score below 0.9). The conditions noted are these: HepG2 Attagene CIS TGFb reporter, mRNA transcription; actives raise or lower the signal. An outline of the steps: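 Multiplexed cis-reporter HepG2 system, 24 h treatment; mRNA induction read by fluorescence after RT-PCR and CE; DMSO negative control, bidirectional curve fitting.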

Assay [3] can be described thus: ATG_VDRE_CIS: Attagene CIS-FACTORIAL HepG2 Assay for human Vitamin D Receptor Element (VDRE) (AID 2282968; active = hit-call score of the fitted dose curve at least 0.9, where 1 is the maximum; inactive = score below 0.9). Particulars: HepG2 VDRE cis-reporter transcription, actives raise or lower the signal. An outline of the steps: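 Compounds were applied for 24 h to HepG2 cells transfected with promoter-regulated reporter units. Total RNA was reverse-transcribed, and reporter amplicons were fluorescently labelled and sized by capillary electrophoresis.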

The target in assay [4] is Nuclear receptor subfamily 1 group I member 3 (Homo sapiens) (UniProt Q14994). In words: ATG_CAR_TRANS: Attagene TRANS-FACTORIAL HepG2 Assay for human Constitutive Androstane Receptor (CAR) (AID 2282969).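 Note: activators raise reporter mRNA above DMSO so AC50 marks induction.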 The conditions noted are these: HepG2 Attagene TRANS-FACTORIAL CAR reporter. The essentials:
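Transiently transfected HepG2, multiplex TRANS reporters (CAR-Gal4 chimera driving GAL4-UAS reporter). 24 h dosing. Readout: reporter transcript by RT-PCR + capillary electrophoresis, fluorescence intensity; positive direction vs DMSO.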

Assay [5] concerns the target Estrogen receptor (Homo sapiens) (UniProt P03372). Kind of assay: ATG_ERa_TRANS: Attagene TRANS-FACTORIAL HepG2 Assay for human Estrogen Receptor alpha (ERa) (AID 2282970). Particulars: HepG2 Attagene TRANS ERa GAL4 reporter, mRNA. The essentials:
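Reporter transcripts were measured 24 h after dosing by RT-PCR with fluorescent primer extension and capillary electrophoresis. The system is transiently transfected HepG2 expressing exogenous NR-Gal4 chimeras driving GAL4-UAS reporters; DMSO is the baseline.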

In assay [6] the target is X-box-binding protein 1 (Homo sapiens) (UniProt P17861). Kind of assay: ATG_Xbp1_CIS: Attagene CIS-FACTORIAL HepG2 Assay for human X-box Binding Protein 1 (XBP1) (AID 2282972; active = hit-call score of the fitted dose curve at least 0.9, where 1 is the maximum; inactive = score below 0.9). The conditions noted are these: HepG2 XBP1 cis-element reporter, Attagene multiplex; actives raise or lower the signal. The essentials:
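Multiplexed cis-reporter readout in transfected HepG2 liver cells. Exposure lasted 24 hours. Activity in either direction was fitted against DMSO as negative control and baseline.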

Assay [7] in a line: ATG_GAL4_TRANS: Attagene TRANS-FACTORIAL HepG2 Assay for GAL4 (Internal Marker) (AID 2282976). The conditions noted are these: HepG2 Attagene TRANS GAL4 internal marker reporter. An outline of the steps: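 In transfected human HepG2 liver cells dosed 24 h, GAL4 reporter mRNA serves as a baseline marker. Detection by RT-PCR with fluorescent capillary electrophoresis, activity fitted upward relative to DMSO.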

Assay [8] has as its target Glucocorticoid receptor (Homo sapiens) (UniProt P04150). In words: ATG_GR_TRANS: Attagene TRANS-FACTORIAL HepG2 Assay for human Glucocorticoid Receptor (GR) (AID 2282978).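 Note: activators score as hits since higher reporter transcript over DMSO is fitted.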 The conditions noted are these: HepG2 Attagene TRANS GR reporter, mRNA transcription. The essentials:
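Transiently transfected HepG2 cells express chimeric NR-GAL4 proteins acting on GAL4-UAS reporter units. Compounds are applied for 24 h. mRNA induction over DMSO is measured by capillary electrophoresis.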

The target in assay [9] is Oxysterols receptor LXR-beta (Homo sapiens) (UniProt P55055). Kind of assay: ATG_LXRb_TRANS: Attagene TRANS-FACTORIAL HepG2 Assay for human Liver X Receptor beta (LXRb) (AID 2282981). Particulars: HepG2 Attagene TRANS GAL4-LXRb reporter, mRNA. An outline of the steps:
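Multiplexed reporter assay, HepG2, 24 h dosing. Fluorescence of labelled RT-PCR products after capillary electrophoresis gives transcript level; positive fitting direction relative to DMSO.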

Assay [10] deals with Hepatocyte nuclear factor 4-alpha (Homo sapiens) (UniProt P41235). Kind of assay: ATG_HNF4a_TRANS: Attagene TRANS-FACTORIAL HepG2 Assay for human Hepatocyte Nuclear Factor 4 alpha (HNF4a) (AID 2282982). Particulars: HepG2 HNF4a transactivation reporter, mRNA readout. An outline of the steps: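 Endpoint reflects transcriptional activation of a GAL4-UAS reporter by an HNF4a-GAL4 chimera in transfected HepG2 cells, 24 h post-dosing. Fluorescence from RT-PCR products separated by capillary electrophoresis; DMSO baseline.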

Assay [11] is described as follows: ATG_M_06_TRANS: Attagene TRANS-FACTORIAL HepG2 Assay for M06 Transcription Factor (Internal Marker) (AID 2282983). Particulars: HepG2 Attagene TRANS M06 internal marker reporter. The essentials:
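Background-control reporter readout: after 24 h chemical exposure of transiently transfected HepG2 (GAL4-UAS reporter units), mRNA quantified by RT-PCR with fluorescent labeling and capillary electrophoresis. Gain-of-signal fitting against DMSO baseline.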

The nature of assay [12]: ATG_M_32_TRANS: Attagene TRANS-FACTORIAL HepG2 Assay for M32 Transcription Factor (Internal Marker) (AID 2282984). The conditions noted are these: HepG2 Attagene TRANS M32 internal marker reporter. The essentials:
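Internal-marker readout from a multiplexed transcription reporter panel. HepG2 cells were transfected with GAL4-UAS reporter units, treated 24 hours, and reporter transcript levels determined by fluorescence after RT-PCR and capillary separation.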

Assay [13] has as its target Nuclear receptor subfamily 4 group A member 2 (Homo sapiens) (UniProt P43354). In words: ATG_NURR1_TRANS: Attagene TRANS-FACTORIAL HepG2 Assay for human Nuclear Receptor Related Protein 1 (NURR1) (AID 2282985). The conditions noted are these: HepG2 Attagene TRANS reporter, mRNA readout. An outline of the steps:
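Endpoint: reporter mRNA increase relative to DMSO. HepG2 cells transfected with reporter units, treated 24 h; RNA processed by RT-PCR, labelling, HpaI digestion and capillary electrophoresis.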

Assay [14] addresses Transcriptional activator Myb (Homo sapiens) (UniProt P10242). Kind of assay: ATG_Myb_CIS: Attagene CIS-FACTORIAL HepG2 Assay for human Myeloblastosis (Myb) Proto-Oncogene Transcription Factor (AID 2282986; active = hit-call score of the fitted dose curve at least 0.9, where 1 is the maximum; inactive = score below 0.9). Particulars: HepG2 Attagene CIS-FACTORIAL Myb reporter transcription; actives raise or lower the signal. An outline of the steps: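 Using HepG2 liver cells bearing transiently transfected cis-promoter reporter constructs, the assay measures induction or loss of reporter mRNA after 24 hours of dosing. Detection used fluorescently labeled RT-PCR products separated by capillary electrophoresis.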

Assay [15] deals with Nuclear respiratory factor 1 (Homo sapiens) (UniProt Q16656). Kind of assay: ATG_NRF1_CIS: Attagene CIS-FACTORIAL HepG2 Assay for human Nuclear Respiratory Factor 1 (NRF1) Orphan Gene (AID 2282987; active = hit-call score of the fitted dose curve at least 0.9, where 1 is the maximum; inactive = score below 0.9). Particulars: HepG2 NRF1 cis-element reporter, Attagene multiplex; actives raise or lower the signal. The essentials: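 Reporter mRNA induction or loss in HepG2 cells after 24 h dosing; cis-regulated reporter constructs report endogenous transcription-factor activity. Quantified by RT-PCR/capillary electrophoresis fluorescence, DMSO-referenced.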

Assay [16] addresses Steroid hormone receptor ERR1 (Homo sapiens) (UniProt P11474). Kind of assay: ATG_ERRa_TRANS: Attagene TRANS-FACTORIAL HepG2 Assay for human Estrogen-Related Receptor alpha (ERRa) (AID 2282971). The conditions noted are these: HepG2 Attagene TRANS reporter, ERRa transactivation. The essentials: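 Reporter transcripts from ERRa-Gal4 chimera activity measured in transiently transfected human HepG2 cells 24 hours after dosing, using RT-PCR with 6-FAM primer extension, HpaI digestion and capillary electrophoresis; DMSO is baseline.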

Assay [17] can be described thus: ATG_M_19_TRANS: Attagene TRANS-FACTORIAL HepG2 Assay for M19 Transcription Factor (Internal Marker) (AID 2282974). Particulars: HepG2 Attagene TRANS-FACTORIAL M19 internal marker reporter. An outline of the steps:
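Multiplexed TRANS format: HepG2 liver cells bearing transient GAL4-UAS reporter units, chemical treatment 24 h, reporter transcripts quantified by RT-PCR plus capillary electrophoresis. DMSO defines baseline.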

Assay [18] deals with Estrogen-related receptor gamma (Homo sapiens) (UniProt P62508). In words: ATG_ERRg_TRANS: Attagene TRANS-FACTORIAL HepG2 Assay for human Estrogen-Related Receptor gamma (ERRg) (AID 2282977).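 Note: hits increase reporter signal over DMSO so potencies reflect activators.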 The conditions noted are these: HepG2 Attagene TRANS reporter, ERRg transactivation. The essentials:
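Exogenous NR-Gal4 chimera activity measured as reporter transcript induction after 24 h in transiently transfected HepG2 cells. RNA reverse-transcribed, PCR-amplified, 6-FAM-labelled and resolved by capillary electrophoresis; increase over DMSO baseline.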

Assay [19] concerns the target Bile acid receptor (Homo sapiens) (UniProt Q96RI1). In words: ATG_FXR_TRANS: Attagene TRANS-FACTORIAL HepG2 Assay for Farnesoid X Receptor (FXR) (AID 2282979).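 Note: hits raise reporter mRNA above DMSO so AC50 marks FXR activation.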 Particulars: HepG2 Attagene TRANS FXR-GAL4 reporter transcription. An outline of the steps:
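Reporter transcripts from transfected HepG2 cells were measured 24 h after dosing, using RT-PCR with capillary electrophoresis of 6-FAM-labelled fragments. The read-out reflects activity of exogenous FXR-Gal4 chimera on GAL4-UAS units, with induction relative to DMSO.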

Assay [20] concerns the target Oxysterols receptor LXR-alpha (Homo sapiens) (UniProt Q13133). Kind of assay: ATG_LXRa_TRANS: Attagene TRANS-FACTORIAL HepG2 Assay for human Liver X Receptor alpha (LXRa) (AID 2282980). The conditions noted are these: HepG2 Attagene TRANS reporter, LXRa transactivation. The essentials: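 Chemical-induced reporter mRNA measured by RT-PCR with fluorescent labelling and capillary electrophoresis after 24 h dosing of transiently transfected HepG2 cells expressing exogenous NR-Gal4 chimeras; increases scored against DMSO baseline.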

Nuclear receptor subfamily 4 group A member 2 (Homo sapiens), sequence (P43354 whole entry, looked up): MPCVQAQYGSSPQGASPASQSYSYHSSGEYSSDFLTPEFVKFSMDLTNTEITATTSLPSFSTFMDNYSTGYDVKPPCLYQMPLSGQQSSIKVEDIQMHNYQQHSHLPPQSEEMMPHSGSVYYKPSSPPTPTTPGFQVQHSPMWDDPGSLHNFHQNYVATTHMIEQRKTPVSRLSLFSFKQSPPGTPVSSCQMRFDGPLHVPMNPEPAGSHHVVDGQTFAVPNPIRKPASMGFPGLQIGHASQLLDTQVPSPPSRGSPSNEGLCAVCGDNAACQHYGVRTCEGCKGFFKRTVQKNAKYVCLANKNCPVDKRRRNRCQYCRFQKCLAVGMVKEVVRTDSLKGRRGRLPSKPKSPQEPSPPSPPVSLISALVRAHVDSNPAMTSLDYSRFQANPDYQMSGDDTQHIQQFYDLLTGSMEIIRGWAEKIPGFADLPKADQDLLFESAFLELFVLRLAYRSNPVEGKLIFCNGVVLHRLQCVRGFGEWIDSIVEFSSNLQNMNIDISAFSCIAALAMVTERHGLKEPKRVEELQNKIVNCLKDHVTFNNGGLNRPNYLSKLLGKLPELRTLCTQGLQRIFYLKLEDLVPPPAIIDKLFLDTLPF
Nuclear receptor subfamily 1 group I member 3 (Homo sapiens), sequence (Q14994 whole entry, looked up, the tested form may be a part): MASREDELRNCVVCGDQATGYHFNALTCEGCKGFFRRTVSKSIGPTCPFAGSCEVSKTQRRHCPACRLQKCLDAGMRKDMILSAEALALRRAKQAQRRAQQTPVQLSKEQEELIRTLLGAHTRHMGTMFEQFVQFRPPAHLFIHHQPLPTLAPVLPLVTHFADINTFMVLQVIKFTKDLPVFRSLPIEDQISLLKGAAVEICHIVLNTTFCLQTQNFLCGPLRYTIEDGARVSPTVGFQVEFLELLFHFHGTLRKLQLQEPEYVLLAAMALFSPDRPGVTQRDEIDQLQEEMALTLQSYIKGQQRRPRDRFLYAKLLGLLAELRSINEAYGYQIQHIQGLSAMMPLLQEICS
Bile acid receptor (Homo sapiens), sequence (Q96RI1 whole entry, looked up, the tested form may be a part): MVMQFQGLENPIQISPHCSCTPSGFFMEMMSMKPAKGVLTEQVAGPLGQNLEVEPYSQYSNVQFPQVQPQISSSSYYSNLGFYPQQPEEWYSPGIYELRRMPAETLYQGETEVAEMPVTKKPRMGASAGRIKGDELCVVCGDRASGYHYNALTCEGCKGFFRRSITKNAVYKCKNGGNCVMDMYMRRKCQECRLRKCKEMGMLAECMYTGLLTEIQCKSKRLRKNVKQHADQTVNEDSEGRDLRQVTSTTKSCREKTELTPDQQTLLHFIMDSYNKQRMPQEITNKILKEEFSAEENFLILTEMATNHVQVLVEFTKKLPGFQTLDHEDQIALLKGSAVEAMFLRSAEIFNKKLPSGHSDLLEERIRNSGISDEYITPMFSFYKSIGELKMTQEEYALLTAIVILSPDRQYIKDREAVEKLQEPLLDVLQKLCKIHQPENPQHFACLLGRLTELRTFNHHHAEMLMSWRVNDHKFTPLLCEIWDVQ
Nuclear respiratory factor 1 (Homo sapiens), sequence (Q16656 whole entry, looked up): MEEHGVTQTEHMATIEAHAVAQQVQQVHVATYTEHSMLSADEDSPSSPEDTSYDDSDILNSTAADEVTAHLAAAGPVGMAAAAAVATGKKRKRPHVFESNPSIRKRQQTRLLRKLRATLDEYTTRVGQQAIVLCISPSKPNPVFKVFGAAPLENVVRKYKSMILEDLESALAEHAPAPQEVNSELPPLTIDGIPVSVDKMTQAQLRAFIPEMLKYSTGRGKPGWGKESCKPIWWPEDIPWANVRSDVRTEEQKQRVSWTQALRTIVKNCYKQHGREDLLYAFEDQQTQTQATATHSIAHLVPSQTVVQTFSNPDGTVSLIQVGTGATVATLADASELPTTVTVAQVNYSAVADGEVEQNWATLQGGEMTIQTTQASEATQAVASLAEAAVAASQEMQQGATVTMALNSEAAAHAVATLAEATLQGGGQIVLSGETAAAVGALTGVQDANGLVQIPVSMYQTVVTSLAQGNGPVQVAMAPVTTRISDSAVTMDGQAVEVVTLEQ
Transcriptional activator Myb (Homo sapiens), sequence (P10242 whole entry, looked up): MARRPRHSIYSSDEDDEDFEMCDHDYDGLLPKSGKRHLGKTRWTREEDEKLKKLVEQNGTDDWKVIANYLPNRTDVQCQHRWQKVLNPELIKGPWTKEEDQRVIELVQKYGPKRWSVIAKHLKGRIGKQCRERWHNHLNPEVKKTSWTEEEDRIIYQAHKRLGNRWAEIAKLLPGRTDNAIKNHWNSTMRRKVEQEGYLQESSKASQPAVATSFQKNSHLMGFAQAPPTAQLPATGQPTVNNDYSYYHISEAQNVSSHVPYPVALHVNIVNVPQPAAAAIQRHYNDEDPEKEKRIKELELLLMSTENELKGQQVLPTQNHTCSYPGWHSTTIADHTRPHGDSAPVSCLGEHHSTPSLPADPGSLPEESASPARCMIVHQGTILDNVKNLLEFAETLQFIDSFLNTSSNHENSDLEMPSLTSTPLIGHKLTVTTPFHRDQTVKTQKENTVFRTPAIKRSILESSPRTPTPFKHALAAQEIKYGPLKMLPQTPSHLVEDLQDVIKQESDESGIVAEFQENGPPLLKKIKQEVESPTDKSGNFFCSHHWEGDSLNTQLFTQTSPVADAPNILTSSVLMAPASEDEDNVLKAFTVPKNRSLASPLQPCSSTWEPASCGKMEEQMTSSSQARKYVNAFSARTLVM
Glucocorticoid receptor (Homo sapiens), sequence (P04150 whole entry, looked up, the tested form may be a part): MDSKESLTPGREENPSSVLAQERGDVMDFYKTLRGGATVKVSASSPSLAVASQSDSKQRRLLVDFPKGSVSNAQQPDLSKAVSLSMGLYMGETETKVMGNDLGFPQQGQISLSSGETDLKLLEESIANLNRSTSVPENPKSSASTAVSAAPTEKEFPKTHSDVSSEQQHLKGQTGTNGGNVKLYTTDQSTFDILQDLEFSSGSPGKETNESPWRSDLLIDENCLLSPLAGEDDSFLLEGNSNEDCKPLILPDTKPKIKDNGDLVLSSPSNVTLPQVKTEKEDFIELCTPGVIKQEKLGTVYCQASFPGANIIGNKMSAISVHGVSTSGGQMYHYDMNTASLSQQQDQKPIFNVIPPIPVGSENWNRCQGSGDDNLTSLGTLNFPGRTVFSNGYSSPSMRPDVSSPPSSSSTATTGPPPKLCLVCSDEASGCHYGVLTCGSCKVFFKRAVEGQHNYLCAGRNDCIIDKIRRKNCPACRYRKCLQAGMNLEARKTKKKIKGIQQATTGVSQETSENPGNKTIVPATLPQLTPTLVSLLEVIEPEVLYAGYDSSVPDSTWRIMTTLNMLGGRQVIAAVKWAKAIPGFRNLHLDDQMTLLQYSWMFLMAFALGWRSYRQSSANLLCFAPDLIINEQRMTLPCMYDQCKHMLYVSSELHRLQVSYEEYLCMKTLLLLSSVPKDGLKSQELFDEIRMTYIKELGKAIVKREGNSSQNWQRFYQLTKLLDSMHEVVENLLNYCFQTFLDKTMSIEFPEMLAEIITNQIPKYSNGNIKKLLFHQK
Estrogen receptor (Homo sapiens), sequence (P03372 whole entry, looked up, the tested form may be a part): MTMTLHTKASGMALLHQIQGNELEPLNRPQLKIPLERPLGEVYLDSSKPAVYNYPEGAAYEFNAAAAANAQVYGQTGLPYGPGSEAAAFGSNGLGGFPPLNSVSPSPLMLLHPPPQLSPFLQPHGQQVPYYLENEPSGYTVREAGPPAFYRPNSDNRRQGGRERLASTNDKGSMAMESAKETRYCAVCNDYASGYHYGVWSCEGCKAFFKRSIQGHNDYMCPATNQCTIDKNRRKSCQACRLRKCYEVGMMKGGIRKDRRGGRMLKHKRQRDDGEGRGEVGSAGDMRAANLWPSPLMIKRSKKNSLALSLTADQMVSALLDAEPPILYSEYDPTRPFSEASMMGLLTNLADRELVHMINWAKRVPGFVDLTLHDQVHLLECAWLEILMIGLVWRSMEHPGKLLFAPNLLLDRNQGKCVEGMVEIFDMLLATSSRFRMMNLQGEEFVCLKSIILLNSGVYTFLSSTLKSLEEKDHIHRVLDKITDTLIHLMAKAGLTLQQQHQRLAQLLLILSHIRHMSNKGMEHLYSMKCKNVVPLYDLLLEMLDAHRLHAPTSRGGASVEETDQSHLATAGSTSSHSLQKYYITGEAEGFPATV
X-box-binding protein 1 (Homo sapiens), sequence (P17861 whole entry, looked up): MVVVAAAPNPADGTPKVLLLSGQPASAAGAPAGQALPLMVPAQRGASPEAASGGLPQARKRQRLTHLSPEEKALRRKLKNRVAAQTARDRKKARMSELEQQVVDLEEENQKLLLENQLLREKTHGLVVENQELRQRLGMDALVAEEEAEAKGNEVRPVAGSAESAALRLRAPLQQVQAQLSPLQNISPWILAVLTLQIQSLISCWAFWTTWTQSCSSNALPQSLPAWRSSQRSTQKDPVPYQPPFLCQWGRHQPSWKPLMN
Steroid hormone receptor ERR1 (Homo sapiens), sequence (P11474 whole entry, looked up, the tested form may be a part): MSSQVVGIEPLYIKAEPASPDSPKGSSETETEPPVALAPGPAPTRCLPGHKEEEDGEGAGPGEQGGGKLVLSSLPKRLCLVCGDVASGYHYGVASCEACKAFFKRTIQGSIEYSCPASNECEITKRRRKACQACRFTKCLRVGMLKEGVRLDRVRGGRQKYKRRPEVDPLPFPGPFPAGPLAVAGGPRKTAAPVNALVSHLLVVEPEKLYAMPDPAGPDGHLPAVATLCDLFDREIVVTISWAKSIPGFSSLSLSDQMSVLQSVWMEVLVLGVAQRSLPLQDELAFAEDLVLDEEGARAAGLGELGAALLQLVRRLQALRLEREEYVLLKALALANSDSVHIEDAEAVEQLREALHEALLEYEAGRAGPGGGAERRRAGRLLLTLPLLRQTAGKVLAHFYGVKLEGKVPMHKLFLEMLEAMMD

In the case of `CCn1nc(C)c2c1C(=O)NCC(c1ccc(O)cc1)=N2`, the result in [1], in [2], in [3], in assay [4], in assay [5] and in assay [6] was inactive. Besides, the compound was called inactive in assay [7], in assay [8], in assay [9], in [10], in [11] and in assay [12]. The compound was classed as inactive in assay [13], in [14] and in assay [15].

Consider `FC(F)=C(F)C(F)(F)C(F)(F)C(F)(F)C(F)(F)C(F)(F)C(F)(F)F`, for which the call in [1], in assay [2], in assay [3], in [4], in assay [5] and in assay [16] was inactive. Also, the compound was called inactive in assay [6], in assay [17], in assay [7], in assay [18], in assay [8] and in assay [19]. In addition, the compound was called inactive in [20], in [12], in assay [13], in [14] and in assay [15]. The AC50 in [5] was 12.9 µM (active).

For the compound `CCCCC(CC)C(=O)OCCOCCOCCOC(=O)C(CC)CCCC` (stereo not drawn), the result in assay [1], in assay [2], in assay [4], in [5], in [16] and in [6] was inactive. Further, the call in [7], in assay [8], in assay [11], in [13] and in [14] was inactive. Further, in assay [3], the AC50 is 65.8 µM (active).

Take `CCN(CC)C(=S)SSC(=S)N(CC)CC`: the compound was classed as inactive in [1], in assay [2], in assay [4], in assay [5], in [17] and in assay [8]. The compound was classed as inactive in [19], in assay [11] and in assay [12]. Further, the half-maximal activity concentration (AC50) in assay [3] was 117 µM (active); in assay [6], 139 µM (active); in assay [14] it was 162 µM (active); in assay [15] it was 175 µM (active).
